PP1 inh: PP1-alpha phosphatase inhibitors, primary screen, counter-screen for PP5 inhibitor project, biochemical, fluorescence, OMFP substrate, single point | Serine/threonine-protein phosphatase PP1-alpha catalytic subunit (Homo sapiens), P62136 | purified PP1alpha | inhibition, % at 6.7 µM | 320,000 tested, 0.9% active;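 active means inhibition above the mean inhibition of all tested compounds plus 3 SD, computed separately for each screening campaign, cut at about 15% in these data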
Target sequence (P62136 whole entry, looked up): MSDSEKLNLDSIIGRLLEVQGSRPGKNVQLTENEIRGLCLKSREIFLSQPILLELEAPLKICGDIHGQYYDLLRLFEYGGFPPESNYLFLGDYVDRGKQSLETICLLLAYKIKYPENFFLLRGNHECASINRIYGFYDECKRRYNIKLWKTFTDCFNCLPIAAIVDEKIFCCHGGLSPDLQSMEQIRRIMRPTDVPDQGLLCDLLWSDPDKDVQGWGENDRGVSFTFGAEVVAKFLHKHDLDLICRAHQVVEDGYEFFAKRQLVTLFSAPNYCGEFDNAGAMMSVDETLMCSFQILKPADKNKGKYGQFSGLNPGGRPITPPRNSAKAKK
CSC inhib: cancer stem cell viability inhibitors, primary screen, luminescence; cancer stem cell-like cells viability; inhibition, % at 7.5 µM; 300,000 tested, 1.1% active; AID 2717, 2010; in the data active means inhibition above about 75%; inconclusive means no clear call, values can overlap the other calls; tested in HMLE shEcad cells
Calb FLC: C. albicans growth inhibition with fluconazole, primary screen, CaCi-2 strain, Alamar Blue fluorescence; 300,000 tested, 0.57% active; growth inhibition, % (test concentration not listed); C. albicans CaCi-2 (fluconazole-resistant clinical isolate) + fluconazole, 48 h; AID 1979, 2009;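 active means growth inhibition above about 58% in most replicates, limit read from the data, passing the limit was not always enough; inconclusive means exactly half the replicates above a set limit; inactive means most replicates below a set limit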;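 further: all wells also contain fluconazole at 8 µg/ml as a sub-toxic cotreatment; 0% = median of DMSO wells and 100% = median of geldanamycin control wells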
PP5 primary: PP5 phosphatase inhibitors, primary screen, biochemical, fluorescence | AID 1987, 2009 | inhibition, % at 6.7 µM | 320,000 tested, 0.18% active | Serine/threonine-protein phosphatase 5 (Homo sapiens), P53041 | purified PP5c, OMFP substrate fluorescence;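 active means inhibition above the campaign's mean inhibition across all tested compounds plus 3 SD, cut at about 9.5% in these data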;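 further: 0% = DMSO only and 100% = 100 µM cantharidin control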
Beta apoptosis: inhibitors of cytokine-induced beta cell apoptosis, primary screen, luminescence | INS-1E cytokine-induced death, ATP luminescence, 48 h; percent of positive-control rescue, neutral wells zero | 300,000 tested, 0.8% active | protection from apoptosis, % (test concentration not listed);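 active means Every replicate reaches about 75%, or at least half do and their mean reaches it too, limit read from the data; inconclusive means At least half of replicates reach the limit but their mean does not; inactive means Under half of replicates reach the limit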;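 further: 0% = cytokine-treated negative control wells and 100% = positive control rescue; higher means more ATP so stronger rescue from cytokine killing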
Mdm2-MdmX inh: inhibitors of human Mdm2-MdmX association, primary screen, cell-based, luminescence, split luciferase, SaOS-2, uHTS; Protein Mdm4 (Homo sapiens) + E3 ubiquitin-protein ligase Mdm2 (Homo sapiens), …; SaOS-2 split-luciferase Mdm2/MdmX complementation; inhibition, % at 8 µM; 330,000 tested, 3% active; AID 485346, 2010;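 active means inhibition of at least 50% at 8 µM in the primary screen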
Mdm2 MdmX conf: Mdm2-MdmX complex disruptors, retested hits, confirmation, luminescence, single concentration; inhibition, % at 8 µM; AID 489028, 2010; 10,000 tested, 55% active; shares compounds with Mdm2-MdmX inh; Mdm2-MdmX binding, luminescent assay; in the data active means inhibition above about 40%
Full FLuc ctr: full-length luciferase signal inhibition, confirmation, counter-screen for Mdm2/MdmX interaction inhibitor project, cell-based, single concentration, SaOS-2. inhibition, % at 8 µM. AID 504607, 2011. SaOS-2 full-length luciferase counterscreen, luminescence. shares compounds with Mdm2-MdmX inh. 6,200 tested, 77% active;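 active means mean inhibition at 8 µM reaching about 37%, which flags the compound as non-specific, limit read from the data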;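 further: p53-null SaOS-2 cells with luciferase driven by a doxycycline-inducible promoter; compound on cells about two nights before reading with doxycycline added after day one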
Numbers without * were called inactive; u = inconclusive; x = not tested or not shown. Hits are enriched below; roughly 4.9% of the tested compounds scored in any of these assays.

SMILES	PP1 inh	CSC inhib	Calb FLC	PP5 primary	Beta apoptosis	Mdm2-MdmX inh	Mdm2 MdmX conf	Full FLuc ctr
CCOc1ccc(/C=N/N(C)c2ccccc2)cc1OC	0	x	2	1	1	-132	x	x
COc1ccc(NC(=O)c2nc(C)c(C3(C)CC(c4cccnc4)=NO3)s2)cc1 (stereo not drawn)	1	6	-17	3	13	60*	59*	66*
CNc1nc2c(-c3ccc(Cl)cc3)nnn2c2ccccc12	2	15	-7	-1	17	61*	42*	69*
COC(=O)c1[nH]c2ccc(F)cc2c1NS(=O)(=O)c1ccc(OC)cc1	-2	56	-2	3	7	57*	58*	62*
CCOC(=O)c1c(C)[nH]c(C(=O)OCC(=O)NCc2ccc(OC)c(OC)c2)c1C	1	8	x	1	3	3	x	x
CC(C)(C)OC(=O)N1CCC(c2c(C(=O)NC3CC3)cnn2-c2ccc(Cl)cc2)CC1	0	-3	-1	2	3	3	x	x
Cc1occc1C(=O)O/N=C(\N)c1ccc(Cl)cc1	-3	-6	-1	-2	x	100*	50*	148*
CC(C)c1nc(N2CCN(C(=O)c3ccccc3)CC2)c(C#N)c2c1COC(C)(C)C2	-2	x	1	6	7	44	x	x
Cn1c(Oc2ccc(F)cc2)c(C=O)c2ccccc21	-1	-7	23	0	-10	40	x	x
COc1ccccc1/C=C(\NC(=O)c1ccc(OC)c(OC)c1)C(=O)Nc1cc([N+](=O)[O-])ccc1C	4	17	12	3	1	59*	8	x
CN1CCN(c2ccccc2NC(=O)c2ccc(-c3cccc([N+](=O)[O-])c3)o2)CC1	0	21	-3	1	4	x	x	x
COc1ccc(NC(=O)c2cc(-c3ccncc3)nc3ccccc23)c(OC)c1	x	x	x	x	13	0	x	x
CC(C)Cc1nc2oc3c(NCC4CCCO4)ncnc3c2c2c1CCC2 (stereo not drawn)	0	23	1	0	x	53*	55*	75*
COCCn1c(C)cc(C(=O)COC(=O)c2ccccc2Br)c1C	2	-7	24	-2	2	80*	93*	74*
CN(C)CCOc1ncnc2c1oc1ccccc12	1	-1	-8	6	11	11	x	x
O=C(C1=C(O)C(=O)N(CCN2CCOCC2)C1c1ccc([N+](=O)[O-])cc1)c1cc2ccccc2o1 (stereo not drawn)	14	5	-9	1	-5	-8	x	x
COc1ccc(Cl)cc1NC(=O)CN(C)C(=O)c1cc2c(s1)CCC(C)C2 (stereo not drawn)	-1	-14	6	1	2	30	x	x
O=C(O)CS(=O)CC(=O)Nc1cccc(C(F)(F)F)c1 (stereo not drawn)	5	x	-6	5	4	23	x	x
CCN1CCN(C(=O)c2cc(COc3ccc4ncccc4c3)on2)CC1	-1	7	1	-1	45	-6	x	x
CC(C)CCN(C(=O)c1cc(=O)[nH]c2ccccc12)c1c(N)n(Cc2ccccc2)c(=O)[nH]c1=O	2	-12	x	2	-4	13	x	x
COc1ccc(C)cc1S(=O)(=O)N(C)CC(=O)NCc1ccccn1	2	-16	-3	-3	x	14	x	x
Cc1ccc(NC(=O)C2CCCN2c2nn3c(=O)cc(C)nc3s2)cc1 (stereo not drawn)	1	-12	1	1	2	11	x	x
O=C(NCCc1ccccc1)c1c(O)c2ccccc2[nH]c1=O	4	12	-4	0	x	14	x	x
Nc1cccc2c1C(=O)N(C(=O)/C=C/c1cccc(Br)c1)C2=O	x	x	-6	x	x	x	x	x
O=C(NCCCNC(=O)c1cnccn1)c1cccc(F)c1	-6	2	0	3	1	12	x	x
SMILES	PP1 inh	CSC inhib	Calb FLC	PP5 primary	Beta apoptosis	Mdm2-MdmX inh	Mdm2 MdmX conf	Full FLuc ctr
O=C(NC(=S)Nc1cc(C(F)(F)F)ccc1N1CCOCC1)c1sc2ccccc2c1Cl	0	35	-5	0	8	50*	19	x
O=c1c2cc(O)c(O)cc2oc2cc(O)c(C3OC(CO)C(O)C(O)C3O)c(O)c12 (stereo not drawn)	-1	-1	-3	2	0	24	x	x
Cc1cc(N/N=C/c2ccc(Cl)cc2Cl)nc(NCc2ccccc2)n1	9	u	21	3	x	71*	31	x
C=C1CCC[C@]2(C)C[C@H]3OC(=O)C(CNC(C)(CO)CO)[C@H]3CC12 (stereo partly drawn)	-6	10	-14	-2	-39	63*	31	55*
COc1ccc(C(=O)N/N=C/c2cc(Br)ccc2O)cc1OC	2	36	2	2	104*	67*	64*	30
COc1ccc(N2C(=O)CC(c3cc(OC)c(OC)c(OC)c3)CC2=O)cc1	-2	3	-1	-1	-1	12	x	x
COC(=O)C1=C(C)N(Cc2ccccc2)C(=NCc2cccc(Cl)c2)N[C@H]1c1cccc(F)c1	x	134*	x	x	98*	100*	60*	11
Brc1ccc(-c2ccc(/C=N/Nc3nc(N4CCOCC4)nc(N4CCOCC4)n3)o2)cc1	1	-8	23	2	13	69*	29	x
CCC(=NNC(=O)c1ccc2c(c1)nc(C)n2CC)c1cc(F)ccc1O	x	21	x	x	90*	58*	22	x
COc1ccc(CNCCC(c2ccc(OC(C)C)cc2)C(C)C)cc1OC (stereo not drawn)	0	-4	-22	1	86*	77*	50*	67*
CCN(CCCNC(=O)COc1cc(=O)n(CC)c2ccccc12)Cc1ccccc1	-1	-6	-2	3	-11	59*	46*	93*
O=C(CCc1ccccc1)N1CCN(Cc2ccc(F)cc2Cl)CC1	-1	47	0	3	-4	6	x	x

Screening results from PubChem BioAssay.
